Assay results as given in PubChem BioAssay (NCATS).
Records with an inconclusive call do not appear. A call without a number means that no potency is given here. Calls of active or inactive are those of the source. Calls come from the whole dose curve; as a rule, active = well fitted inhibition curve with a large enough effect; inconclusive = small, poorly fitted or top-dose-only effect; inactive = flat fitted curve, though single readings scatter.

molecular target: Voltage-gated inwardly rectifying potassium channel KCNH2 (Homo sapiens) (UniProt Q12809); test: qHTS Assay for Small Molecule Inhibitors of the Human hERG Channel Activity (AID 588834); conditions: U2OS BacMam hERG, FluxOR thallium flux fluorescence; series mostly up to 46.1 µM;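 note: lower thallium flux fluorescence means stronger hERG block; nearly all actives have a fitted effect of over 50% in size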
Outline: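 U2OS cells transduced with hERG via BacMam (MOI ~100), plated 2000/well, loaded with FluxOR thallium dye, compound ~10 min, then stimulation buffer; fluorescence decrease read kinetically; AC50 from Hill fits.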
Potency is the fitted concentration of half-maximal effect.

Chain of Voltage-gated inwardly rectifying potassium channel KCNH2 (Homo sapiens) (Q12809 whole entry, looked up): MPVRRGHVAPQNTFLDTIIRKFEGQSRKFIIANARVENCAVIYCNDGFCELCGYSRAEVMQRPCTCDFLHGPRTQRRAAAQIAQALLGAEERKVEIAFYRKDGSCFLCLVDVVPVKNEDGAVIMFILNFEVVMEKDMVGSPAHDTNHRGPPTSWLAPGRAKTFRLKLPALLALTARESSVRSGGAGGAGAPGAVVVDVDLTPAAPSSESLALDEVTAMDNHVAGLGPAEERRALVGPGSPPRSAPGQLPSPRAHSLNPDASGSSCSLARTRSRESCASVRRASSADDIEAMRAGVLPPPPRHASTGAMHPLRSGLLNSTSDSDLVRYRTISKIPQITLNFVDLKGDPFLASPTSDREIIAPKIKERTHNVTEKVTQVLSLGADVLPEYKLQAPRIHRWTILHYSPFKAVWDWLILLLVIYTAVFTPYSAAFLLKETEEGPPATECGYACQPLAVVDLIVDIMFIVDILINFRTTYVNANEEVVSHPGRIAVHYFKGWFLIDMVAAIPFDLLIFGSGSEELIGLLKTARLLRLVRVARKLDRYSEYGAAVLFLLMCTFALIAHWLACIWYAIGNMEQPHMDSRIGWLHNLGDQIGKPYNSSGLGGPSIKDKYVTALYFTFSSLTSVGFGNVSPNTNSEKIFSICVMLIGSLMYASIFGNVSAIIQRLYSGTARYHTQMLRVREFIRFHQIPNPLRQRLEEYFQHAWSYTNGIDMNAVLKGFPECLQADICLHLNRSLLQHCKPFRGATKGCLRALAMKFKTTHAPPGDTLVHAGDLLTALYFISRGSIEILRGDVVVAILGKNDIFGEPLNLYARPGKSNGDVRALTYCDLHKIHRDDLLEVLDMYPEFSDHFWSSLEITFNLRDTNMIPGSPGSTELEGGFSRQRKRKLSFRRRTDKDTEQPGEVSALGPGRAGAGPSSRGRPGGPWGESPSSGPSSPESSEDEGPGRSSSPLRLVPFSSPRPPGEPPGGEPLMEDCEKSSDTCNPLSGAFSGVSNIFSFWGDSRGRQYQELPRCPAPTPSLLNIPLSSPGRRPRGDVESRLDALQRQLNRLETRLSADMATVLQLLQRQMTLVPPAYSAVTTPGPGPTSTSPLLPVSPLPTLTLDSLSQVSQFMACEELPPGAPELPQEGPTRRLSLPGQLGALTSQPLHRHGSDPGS

Compound	Potency
CCCCCCCCCCCCCCCCCCCCCC(=O)Nc1ccn([C@@H]2O[C@H](CO)[C@@H](O)[C@@H]2O)c(=O)n1	inactive
Cc1cccc(C)c1NC(=O)NC1=CCCN1C	inactive
Cc1ccc(C(C)(C)c2ccc(C)cc2)cc1	inactive
CCOc1ccc(S(=O)(=O)O)c2cccnc12	inactive
O=C(O)CCC/C=C\C[C@@H]1[C@@H](/C=C/[C@@H](O)COc2cccc(Cl)c2)[C@H](O)C[C@@H]1O	inactive
FC(F)(F)COCC(F)(F)F	inactive
Cc1nc(NS(=O)(=O)c2ccc(N)cc2)nc(C)c1Br	inactive
C=CCCCCCCCCC(=O)OC	inactive
O=C1c2ccccc2CN2C(=O)c3ccccc3CN12	inactive
O=C(O)c1ccc(OCCn2ccnc2)cc1	inactive
c1ccc(-n2cnnn2)cc1	inactive
COC(=O)CCC[N+](C)(C)C	inactive
CC[C@H]1OC(=O)[C@H](C)[C@@H](O[C@H]2C[C@@](C)(OC)[C@@H](O)[C@H](C)O2)C(C)[C@@H](O[C@@H]2O[C@H](C)C[C@H](N(C)C)[C@@H]2O)[C@](C)(OC)C[C@@H](C)C(=O)[C@H](C)[C@@H](O)[C@]1(C)O (some centres not stated)	inactive
CC(C)(C)CC(C)(C)c1cc(Cc2cc(C(C)(C)CC(C)(C)C)cc(-n3nc4ccccc4n3)c2O)c(O)c(-n2nc3ccccc3n2)c1	inactive
C[Se]CC[C@H](N)C(=O)O	inactive
CCOC(=O)c1c[nH]c2cc(OCC(C)C)c(OCC(C)C)cc2c1=O	inactive
S=C=Nc1ccc(N=C=S)cc1	inactive
Nc1nc(=O)n([C@@H]2CS[C@H](CO)O2)cc1F	inactive
CCCC(=O)O	inactive

Compound	Potency
Cc1cc(=O)c(C(=O)N[C@@H](C(=O)N[C@@H]2C(=O)N3C(C(=O)O)=C(CSc4nnnn4C)CS[C@H]23)c2ccc(O)cc2)c[nH]1	inactive
CC(=O)[O][Al][O]C(C)=O	inactive
N=C(N)n1cccn1	inactive
CC(=O)Nc1ccc(NC(=S)NC(=O)c2ccc(C(C)(C)C)cc2)cc1	8.91 µM (active)
Cc1cc(C(=O)NCCc2ccc(S(=O)(=O)NC(=O)NN3CCCCCC3)cc2)no1	inactive
CS(=O)(=O)OCC(O)C(O)COS(C)(=O)=O (configuration not stated)	inactive
CN=C1C=CC(=C(c2ccc(N(C)C)cc2)c2ccc(N(C)C)cc2)C=C1	4.47 µM (active)
CC(C)(COP(=O)(O)OP(=O)(O)OC[C@H]1O[C@@H](n2cnc3c(N)ncnc32)[C@H](O)[C@@H]1OP(=O)(O)O)C(O)C(=O)NCCC(=O)NCCS (some centres not stated)	inactive
O=C(Nc1ccc(O)cc1)c1ccccc1O	inactive
O=P(O)(O)OC[C@H](O)CO	inactive
COc1ccc(/C=N/NC(=O)c2ccncc2)c(C(=O)O)c1OC	inactive
CNC(=O)[C@H](Cc1c[nH]c2ccccc12)NC(=O)[C@@H](CC(=O)NO)CC(C)C	inactive
CCCCCCOC(=O)c1cccnc1	inactive
CC(C)c1nc(N(C)S(C)(=O)=O)nc(-c2ccc(F)cc2)c1/C=C/C(O)CC(O)CC(=O)O (configuration not stated)	14.1 µM (active)
CCCc1nc(C(C)(C)O)c(C(=O)OCc2oc(=O)oc2C)n1Cc1ccc(-c2ccccc2-c2nn[nH]n2)cc1	inactive
C[C@H](N)C(=O)N[C@@H](C)P(=O)(O)O	inactive
CCC(O)c1ccccc1 (configuration not stated)	inactive
CCCCC[C@H](O)/C=C/[C@@H]1[C@H]2C/C(=C/CCCC(=O)O)O[C@H]2C[C@H]1O	inactive
